# Most compounds without a hit are left out; they make up all but 3.4% or so of the library.
# TEAD-YAP inh: TEAD-YAP interaction inhibition. HEK-TIYL cells, TEAD-Gal4/YAP UAS-luciferase luminescence. inhibition, % at 9.12 µM. 640,000 tested, 1.4% active. AID 1259422; in the data active = inhibition above about 32%
# MITF inh: inhibitors of human MITF; 650,000 tested, 0.91% active; AlphaScreen MITF homodimerization, bead proximity signal; O75030; AID 1259374; inhibition, % at 2.6 µM; in the data active = inhibition above about 50%
# Target sequence (O75030 whole entry, looked up): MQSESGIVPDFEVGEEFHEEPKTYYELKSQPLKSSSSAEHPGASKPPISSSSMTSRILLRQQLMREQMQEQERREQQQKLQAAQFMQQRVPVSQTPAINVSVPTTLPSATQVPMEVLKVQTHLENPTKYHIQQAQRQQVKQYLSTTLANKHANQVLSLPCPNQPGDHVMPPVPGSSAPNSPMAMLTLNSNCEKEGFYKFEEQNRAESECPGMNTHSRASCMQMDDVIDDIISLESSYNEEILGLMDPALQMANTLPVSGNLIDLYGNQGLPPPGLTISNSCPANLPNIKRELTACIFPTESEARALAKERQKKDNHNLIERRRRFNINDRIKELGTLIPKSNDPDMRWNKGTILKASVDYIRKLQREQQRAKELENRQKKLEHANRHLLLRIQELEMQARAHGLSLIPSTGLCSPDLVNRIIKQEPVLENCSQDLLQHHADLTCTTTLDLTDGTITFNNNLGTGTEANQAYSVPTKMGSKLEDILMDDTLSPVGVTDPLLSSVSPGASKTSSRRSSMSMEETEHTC
# FBW7 act: activators of human E3 ligase FBW7. Q969H0. AlphaScreen FBW7–phospho-cyclin E peptide binding, activator screen. normalized activity (activation), % at 26.1 µM. 650,000 tested, 0.13% active; in the data active = normalized activity above about 1.9%;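 note: purified mutant Fbw7 with reduced substrate affinity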
# GPR151 ag: human GPR151 activation; Q8TDV0; PathHunter beta-arrestin GPR151 cells, luminescence; activation, % at 11.2 µM; 650,000 tested, 1% active; AID 1508602; in the data active = activation above about 4.9%
# A number is an active result; – = inactive; · = not tested or not shown.
SMILES,TEAD-YAP inh,MITF inh,FBW7 act,GPR151 ag
Cc1ccc(N2C(=O)c3ccccc3C2O)nc1 (centres undefined),78.0,–,–,–
COc1ccc(O)c(C2=Nc3ccccc3N=C(c3ccc(C(C)(C)C)cc3)C2)c1,56,–,–,–
CC1Cc2ccccc2N1S(=O)(=O)c1ccc2[nH]c(=O)[nH]c2c1 (centres undefined),37,–,–,–
Cn1c(SCC(=O)N(C2CCCCC2)C2CCS(=O)(=O)C2)nnc1C(F)(F)F (centres undefined),–,–,–,–
CCOC(=O)/C(=C\N(C)C)C(=O)c1cc([N+](=O)[O-])c(Cl)cc1Cl,38,–,–,–
Cc1cc(NCc2ccccc2)nc(Nc2ccc(-n3ccnc3)cc2)n1,35.5,–,–,–
CN(C)C1C(=O)C(C(N)=O)=C(O)C2(O)C(=O)C3=C(O)c4c(O)ccc(Cl)c4C(O)C3CC12 (centres undefined),·,–,–,–
COc1ccccc1CNc1nc(C)nc2sc(C)cc12,48.2,–,–,–
CSc1ccccc1C(=O)N1CCC2(CCC(CNC(=O)c3ccccc3F)O2)CC1 (centres undefined),–,–,–,–
Cc1cc(C(=O)CSc2nnc3ccccn23)c(C)n1Cc1ccccc1,64,–,–,–
COc1cc(NC(=O)c2cc(-c3cccs3)on2)cc(OC)c1OC,36,–,–,–
CCOc1ccc(CNCc2ccc(C(=O)O)s2)cc1,–,–,–,–
O=C(OCc1ccccc1)c1cc(Cl)ccc1[N+](=O)[O-],–,–,–,–
COc1ccc(C(=CCl)c2ccc(OC)cc2)cc1,42,–,–,–
COc1ccc(NC(=O)Cn2cnc3c(cnn3-c3ccccc3)c2=O)cc1OC,–,–,–,–
NS(=O)(=O)c1ccc2c(c1)C1C=CCC1C(C(=O)O)N2 (centres undefined),–,72,–,–
COc1cccc(C2=CC(c3cc(OC)ccc3OC)n3ncnc3N2)c1 (centres undefined),50,–,–,–
CC(=O)N(C(C)=O)c1ccc(-c2cnc(-c3ccc(N(C(C)=O)C(C)=O)cc3)nc2)cc1,–,–,–,–
Cc1cc(NC(=O)Cc2ccccc2)ccc1-c1cc2ccccc2oc1=O,54,–,–,–
CC(=O)Nc1ccc(S(=O)(=O)N2c3ccccc3C(C)=CC2(C)C)cc1,58,–,–,–
CCN(CC)C(=O)Cn1cnc2sc(C(=O)Nc3nc4ccccc4s3)c(C)c2c1=O,80.2,–,–,–
COCCOC(=O)c1[nH]c2c(c1C)C(=O)CC(c1ccccc1Cl)C2 (centres undefined),40,–,–,–
O=C(Nc1ccc2oc(-c3ccccc3)nc2c1)c1cc2nc(-c3cccs3)cc(C(F)(F)F)n2n1,–,–,–,–
CCn1c(N2CCCC(C(=O)NC3CC3)C2)nc2ccccc21 (centres undefined),–,–,–,–
Cc1nn(C)c(C)c1NS(=O)(=O)c1ccc(C(C)(C)C)cc1,55,–,–,–
SMILES,TEAD-YAP inh,MITF inh,FBW7 act,GPR151 ag
O=C(N/N=C\c1cc(Cl)ccc1O)c1cccs1,43.3,–,–,–
C(=C\c1nnc2c3ccccc3ncn12)/c1ccccc1,–,–,–,–
CCCCCCCCNC(=O)c1ccc([N+](=O)[O-])o1,35,–,–,–
COc1ccc(SCC(=O)Nc2c3c(nn2C)CCC3)cc1,38,–,–,–
CC(C)Cc1c(C#N)c(-c2ccccc2)[nH]c(=S)c1C#N,–,–,–,–
CCC(=O)Nc1nc2nc(C(C)C)cc(=O)n2[nH]1,–,–,–,–
CC1=NN(c2cccc(C(=O)O)c2)C(=O)/C1=C\c1cc2c(cc1Cl)OCO2,–,61,–,–
CCC(=O)N1CCc2ccc(NC(=O)c3c(F)cccc3F)cc2C1,32.6,–,–,–
Cc1cnc(Nc2ccnn2C)nc1NCCN1CCOCC1,–,–,–,–
CN(C)CCOc1cc(-c2cn[nH]c2)ccc1N,–,54.0,–,–
CCC1C(=O)NCCN1Cc1ccc2c(c1)CN(Cc1c(C)nc3sccn13)CCO2 (centres undefined),35,–,–,–
O=C(NCCc1nc(-c2cccnc2)n[nH]1)C1(c2ccc(Cl)cc2)CCC1,–,–,–,–
COc1ccc(/C=N/NC(=S)Nc2cccc(C(=O)O)c2)c(OC)c1,–,–,–,–
COc1ccccc1/C=C1/NC(=O)N(c2cccc(Cl)c2)C1=O,–,–,–,–
Cc1ccc(CN2CC(C(=O)Nc3ncc(C)s3)CC2=O)cc1 (centres undefined),44.5,–,–,–
CN(C)c1ccc(/C=N/Nc2ncnc3nc[nH]c23)cc1,60.4,–,–,–
O=C(Nc1sc2c(c1C(=O)O)CCCC2)c1ccc(Br)cc1,–,–,–,–
COc1ccc(/C=C(/C#N)C(=O)Nc2cccc(Br)c2)cc1[N+](=O)[O-],–,–,–,–
O=C(Nc1cccc(-c2nc3cc(Cl)ccc3o2)c1)c1cc(I)ccc1Cl,–,–,–,–
Brc1cccc(-c2nc(-c3ccccn3)no2)c1,73,–,–,–
c1ccc(Nc2nc(Nc3ccc4ncccc4c3)nc3c2ncn3-c2ccsc2)cc1,57,–,–,–
CC(C)Oc1cccc2c1CCN(Cc1ccc(F)cc1)C2=O,–,–,–,–
Cc1cc2nn(-c3ccccc3)nc2cc1NC(=O)COc1ccc([N+](=O)[O-])cc1,–,–,–,–
CCOc1cc(/C=N/NC(=O)C(O)c2ccccc2)ccc1OC(=O)c1cccs1 (centres undefined),–,–,–,–
Cc1cccc2c(Sc3ccccc3)c(CC(=O)Nc3ccccc3)n(Cc3ccccc3)c12,–,–,–,–
SMILES,TEAD-YAP inh,MITF inh,FBW7 act,GPR151 ag
COC(=O)c1ccc(NC(=O)COc2cccc(C)c2C)cc1,–,–,–,–
COc1ccc(S(=O)(=O)NCCNc2nc3ccc(C)cc3cc2C#N)cc1,–,–,–,–
CCOCCOC(=O)c1ccc(NC(=O)c2ccc(C(C)(C)C)cc2)cc1,68.6,–,–,–
COc1cc(-c2cncc(-c3ccccc3N(C)C)n2)cc(OC)c1OC,–,–,–,–
C=CCn1c(SCC(=O)Nc2ccc3c(c2)OCCO3)nnc1-c1cccs1,51,–,–,–
COc1ccc(-c2nnc(N)o2)cc1OC,–,–,–,–
COc1cccc2c1OC1(CCN(C(=O)c3ccc4c(c3)CCO4)CC1)OC2,–,–,–,–
CC(C)CNC(=O)CC(=O)N/N=C/c1ccc2c(c1)OCO2,–,–,–,–
Cc1cc(C(=O)NN=C2CCN(C)CC2)c2ccccc2n1,51.0,–,–,–
COc1ccccc1-n1cnc(N)c1C(=O)c1ccccc1,53,–,–,–
CCSC1=C(C#N)C(c2ccccc2Cl)C(C(=O)Nc2ccccc2C)=C(C)N1 (centres undefined),–,–,–,–
CCOc1ccc(C2C(C(=O)OCCSCC)=C(C)NC3=C2C(=O)C(C(=O)OC)C(C)C3)cc1 (centres undefined),–,–,–,–
Clc1ccc(-c2c[n+]3c(n2-c2ccccc2)CCC3)cc1,–,–,–,–
O=S(=O)(NCc1ccccn1)c1ccc(Cc2ccc(S(=O)(=O)NCc3ccccn3)cc2)cc1,59,–,–,–
